According to PubChem BioAssay AID720688 (NMMLSC, 2013):
Calls of active or inactive are those of the source.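 Rule for the calls: active = half-effect concentration at most 10 µM, response change at least 30% across doses, and a curve fit passing quality checks; inactive = the rest.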

Target: Cell division control protein 42 homolog (Homo sapiens) (UniProt P60953)
Experiment: inhibition of fluorescent GTP binding to wildtype Cdc42 – biochemical, protein source comparison, flow cytometry beads, Bodipy-FL-GTP, mechanism study for Ras-family GTPase inhibitor project, late-stage follow-up (AID 720688)
Conditions: GST-Cdc42 beads; protein source 1, at 100 µM (top of the series)

Chain of Cell division control protein 42 homolog (Homo sapiens) (P60953 whole entry, looked up): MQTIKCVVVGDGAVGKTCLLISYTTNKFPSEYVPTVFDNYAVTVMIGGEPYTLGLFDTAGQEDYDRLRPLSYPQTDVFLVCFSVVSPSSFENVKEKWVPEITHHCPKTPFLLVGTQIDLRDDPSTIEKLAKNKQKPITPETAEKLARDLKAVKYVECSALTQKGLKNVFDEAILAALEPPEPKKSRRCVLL

SMILES	outcome
CC1(C)Cc2c(sc(NC(=S)NC(=O)c3cccc(N=[N+]=[N-])c3)c2C(=O)O)CO1	inactive
CC1(C)Cc2c(sc(NC(=S)NC(=O)c3ccc(N=[N+]=[N-])cc3)c2C(=O)O)CO1	inactive
